# Measurements taken from publication PMC7862700, “An all-to-all approach to the identification of sequence-specific readers for epigenetic DNA modifications on cytosine”.
# Experiments:
# Test in all cases: DAPPL (digital affinity profiling via proximity ligation, sequencing); 10 mM Tris-HCl pH 7.5, 50 mM NaCl, 1 mM DTT, 4% glycerol, room temperature, 30 min; GST-TFs on glutathione beads, 16-mer random dsDNA library, 0.1% formaldehyde crosslink after washing; high values mean tight binding
# Conditions in all cases: protein: recombinant; tags: N-terminal GST; dsDNA, one strand shown
# [1] = target: T1, FLI1 (Homo sapiens, UniProt Q01543 1-452)
# T1 sequence: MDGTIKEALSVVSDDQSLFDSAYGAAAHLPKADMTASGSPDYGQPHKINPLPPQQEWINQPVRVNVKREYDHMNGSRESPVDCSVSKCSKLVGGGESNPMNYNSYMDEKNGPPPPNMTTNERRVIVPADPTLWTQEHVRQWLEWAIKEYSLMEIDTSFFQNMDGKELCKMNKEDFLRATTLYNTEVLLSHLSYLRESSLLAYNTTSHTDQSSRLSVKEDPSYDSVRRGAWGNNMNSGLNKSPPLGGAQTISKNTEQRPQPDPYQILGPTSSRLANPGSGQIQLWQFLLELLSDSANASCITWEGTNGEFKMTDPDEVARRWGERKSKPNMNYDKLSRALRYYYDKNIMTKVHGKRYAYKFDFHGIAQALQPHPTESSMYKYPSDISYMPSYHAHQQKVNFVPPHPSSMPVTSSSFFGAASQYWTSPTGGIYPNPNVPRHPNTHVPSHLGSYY
# Method in brief: (§1)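 Human transcription factors were made in yeast as GST fusions, captured on glutathione beads and barcoded with DNA. With a tag-only sample included, the pool was incubated with 200 nmole of a random double-stranded 16-mer DNA library in Tris/NaCl/DTT/glycerol buffer at room temperature for 30 min, then crosslinked with 0.1% formaldehyde after washing, ligated by proximity, amplified and sequenced. For binding signal, each hexamer's read frequency for a factor is divided by its frequency for the tag-only sample.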
# [2] = target: T2, ELK1 (Homo sapiens, UniProt P19419 1-428)
# T2 sequence: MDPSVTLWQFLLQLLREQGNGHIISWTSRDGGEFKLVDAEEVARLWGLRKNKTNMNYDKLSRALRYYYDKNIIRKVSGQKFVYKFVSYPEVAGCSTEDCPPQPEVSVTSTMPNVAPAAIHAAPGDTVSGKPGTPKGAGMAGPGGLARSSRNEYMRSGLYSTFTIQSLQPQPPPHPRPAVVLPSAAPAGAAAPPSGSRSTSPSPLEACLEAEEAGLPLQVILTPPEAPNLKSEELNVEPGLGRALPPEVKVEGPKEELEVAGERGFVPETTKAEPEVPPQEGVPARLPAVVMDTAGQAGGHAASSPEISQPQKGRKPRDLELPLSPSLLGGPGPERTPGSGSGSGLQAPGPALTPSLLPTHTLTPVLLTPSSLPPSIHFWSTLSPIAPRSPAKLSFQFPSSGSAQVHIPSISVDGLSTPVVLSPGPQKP
# Method in brief: as §1
# [3] = target: T3, GABPA (Homo sapiens, UniProt Q06546 1-454)
# T3 sequence: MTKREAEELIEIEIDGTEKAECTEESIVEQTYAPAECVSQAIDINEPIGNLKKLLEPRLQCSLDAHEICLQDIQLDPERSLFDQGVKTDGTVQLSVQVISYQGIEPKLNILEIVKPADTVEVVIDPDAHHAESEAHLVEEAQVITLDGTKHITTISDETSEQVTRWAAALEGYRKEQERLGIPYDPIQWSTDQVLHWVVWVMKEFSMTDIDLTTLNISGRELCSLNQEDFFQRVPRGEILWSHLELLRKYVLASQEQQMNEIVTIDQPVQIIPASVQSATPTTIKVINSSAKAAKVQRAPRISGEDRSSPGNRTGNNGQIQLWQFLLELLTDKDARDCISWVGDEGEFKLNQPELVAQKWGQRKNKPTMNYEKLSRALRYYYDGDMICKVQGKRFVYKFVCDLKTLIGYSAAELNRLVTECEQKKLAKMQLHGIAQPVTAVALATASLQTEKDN
# Method in brief: as §1
# [4] = target: T4, ERG (Homo sapiens, UniProt P11308 1-479)
# T4 sequence: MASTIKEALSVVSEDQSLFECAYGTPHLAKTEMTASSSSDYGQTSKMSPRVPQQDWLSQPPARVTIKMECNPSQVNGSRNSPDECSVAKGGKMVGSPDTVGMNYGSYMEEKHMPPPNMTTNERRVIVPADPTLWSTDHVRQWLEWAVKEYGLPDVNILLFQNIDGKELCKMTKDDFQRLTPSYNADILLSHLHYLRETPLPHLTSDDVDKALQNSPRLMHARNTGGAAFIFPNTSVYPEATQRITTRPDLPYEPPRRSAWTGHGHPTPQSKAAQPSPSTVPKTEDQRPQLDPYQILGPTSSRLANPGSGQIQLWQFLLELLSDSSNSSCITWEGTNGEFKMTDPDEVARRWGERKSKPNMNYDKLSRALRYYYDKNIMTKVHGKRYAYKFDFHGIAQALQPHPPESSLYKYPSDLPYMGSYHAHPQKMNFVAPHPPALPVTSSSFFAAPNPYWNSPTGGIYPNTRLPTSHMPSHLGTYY
# Method in brief: as §1
# [5] = target: ELF1 (Homo sapiens, UniProt P32519 1-619)
# Method in brief: as §1
# [6] = target: SPI1 (Homo sapiens, UniProt P17947 1-270)
# Method in brief: as §1
# [7] = target: SPIB (Homo sapiens, UniProt Q01892 1-262)
# Method in brief: as §1
# [8] = target: T5, ELK3 (Homo sapiens, UniProt P41970 1-407)
# T5 sequence: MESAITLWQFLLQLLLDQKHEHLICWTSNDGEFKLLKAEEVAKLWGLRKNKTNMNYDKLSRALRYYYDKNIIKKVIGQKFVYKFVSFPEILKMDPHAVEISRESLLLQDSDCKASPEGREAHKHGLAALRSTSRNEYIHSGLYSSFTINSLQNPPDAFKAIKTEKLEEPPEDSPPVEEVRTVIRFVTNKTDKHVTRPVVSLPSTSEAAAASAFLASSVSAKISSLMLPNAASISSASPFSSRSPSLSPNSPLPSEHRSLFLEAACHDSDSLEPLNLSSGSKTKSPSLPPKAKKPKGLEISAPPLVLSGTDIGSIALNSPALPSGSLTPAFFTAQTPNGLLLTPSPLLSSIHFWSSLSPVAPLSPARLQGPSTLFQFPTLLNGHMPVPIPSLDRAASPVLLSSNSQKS
# Method in brief: as §1
# [9] = target: T6, FEV (Homo sapiens, UniProt Q99581 1-238)
# T6 sequence: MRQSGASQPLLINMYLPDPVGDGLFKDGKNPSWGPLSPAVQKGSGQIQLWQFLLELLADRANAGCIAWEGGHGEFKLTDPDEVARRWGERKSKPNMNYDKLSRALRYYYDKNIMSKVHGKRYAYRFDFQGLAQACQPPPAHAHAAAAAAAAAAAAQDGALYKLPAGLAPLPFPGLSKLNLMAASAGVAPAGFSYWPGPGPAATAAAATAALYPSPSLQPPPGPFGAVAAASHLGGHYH
# Method in brief: as §1
# [10] = target: ETV5 (Homo sapiens, UniProt P41161 1-510)
# Method in brief: as §1
# [11] = target: T7, SPIC (Homo sapiens, UniProt Q8N5J4 1-248)
# T7 sequence: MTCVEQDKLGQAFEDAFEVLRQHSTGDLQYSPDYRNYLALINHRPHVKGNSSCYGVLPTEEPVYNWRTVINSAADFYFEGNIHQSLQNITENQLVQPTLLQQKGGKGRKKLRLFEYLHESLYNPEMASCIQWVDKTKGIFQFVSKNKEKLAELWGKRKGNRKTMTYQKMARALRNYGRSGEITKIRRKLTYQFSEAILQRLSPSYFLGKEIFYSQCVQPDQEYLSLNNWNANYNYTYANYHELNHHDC
# Method in brief: as §1
# [12] = target: ELF4 (Homo sapiens, UniProt Q99607 1-663)
# Method in brief: as §1
# [13] = target: T8, ELK4 (Homo sapiens, UniProt P28324-2 1-405)
# T8 sequence: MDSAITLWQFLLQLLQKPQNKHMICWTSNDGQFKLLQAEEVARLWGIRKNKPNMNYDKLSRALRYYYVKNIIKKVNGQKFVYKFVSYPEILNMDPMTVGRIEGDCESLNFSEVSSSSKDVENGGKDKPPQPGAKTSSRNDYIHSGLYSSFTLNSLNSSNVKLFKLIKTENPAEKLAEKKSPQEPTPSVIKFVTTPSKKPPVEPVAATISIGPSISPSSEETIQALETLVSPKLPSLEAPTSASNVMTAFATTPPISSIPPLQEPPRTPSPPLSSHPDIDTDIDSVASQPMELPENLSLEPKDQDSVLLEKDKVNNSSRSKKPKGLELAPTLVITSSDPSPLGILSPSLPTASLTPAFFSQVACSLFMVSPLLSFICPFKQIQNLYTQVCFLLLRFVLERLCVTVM
# Method in brief: as §1
# [14] = target: T9, ETV2 (Homo sapiens, UniProt O00321 1-342)
# T9 sequence: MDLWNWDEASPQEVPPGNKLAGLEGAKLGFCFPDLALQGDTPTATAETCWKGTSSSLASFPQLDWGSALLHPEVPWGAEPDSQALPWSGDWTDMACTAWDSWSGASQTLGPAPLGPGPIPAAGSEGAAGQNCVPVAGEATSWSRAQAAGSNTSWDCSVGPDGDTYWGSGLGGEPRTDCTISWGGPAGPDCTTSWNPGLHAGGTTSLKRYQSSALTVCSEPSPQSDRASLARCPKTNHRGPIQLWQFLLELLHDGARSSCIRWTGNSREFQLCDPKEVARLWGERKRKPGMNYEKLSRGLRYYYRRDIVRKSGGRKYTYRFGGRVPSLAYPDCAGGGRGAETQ
# Method in brief: as §1
# [15] = target: T10, ELF3 (Homo sapiens, UniProt P78545 1-371)
# T10 sequence: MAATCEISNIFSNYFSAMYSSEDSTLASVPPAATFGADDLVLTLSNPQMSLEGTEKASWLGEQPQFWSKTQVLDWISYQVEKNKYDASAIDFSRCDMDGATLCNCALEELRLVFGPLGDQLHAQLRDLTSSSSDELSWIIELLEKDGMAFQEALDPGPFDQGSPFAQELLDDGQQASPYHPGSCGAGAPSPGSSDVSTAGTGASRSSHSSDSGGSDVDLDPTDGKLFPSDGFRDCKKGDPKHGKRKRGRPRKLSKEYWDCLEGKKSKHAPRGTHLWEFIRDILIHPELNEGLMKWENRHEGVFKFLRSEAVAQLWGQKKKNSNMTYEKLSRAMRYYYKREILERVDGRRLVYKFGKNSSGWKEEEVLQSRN
# Method in brief: as §1
# [16] = target: ETV1 (Homo sapiens, UniProt P50549 1-477)
# Method in brief: as §1
# Sequence of SPIB (Q01892 whole entry): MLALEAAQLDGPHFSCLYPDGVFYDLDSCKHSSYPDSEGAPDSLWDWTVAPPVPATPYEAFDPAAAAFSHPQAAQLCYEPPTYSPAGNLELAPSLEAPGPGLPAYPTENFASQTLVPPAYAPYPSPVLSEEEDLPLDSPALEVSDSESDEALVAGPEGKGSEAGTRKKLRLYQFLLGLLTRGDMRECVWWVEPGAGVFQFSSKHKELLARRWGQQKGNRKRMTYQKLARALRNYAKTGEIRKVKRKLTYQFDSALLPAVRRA
# Sequence of ETV5 (P41161 whole entry): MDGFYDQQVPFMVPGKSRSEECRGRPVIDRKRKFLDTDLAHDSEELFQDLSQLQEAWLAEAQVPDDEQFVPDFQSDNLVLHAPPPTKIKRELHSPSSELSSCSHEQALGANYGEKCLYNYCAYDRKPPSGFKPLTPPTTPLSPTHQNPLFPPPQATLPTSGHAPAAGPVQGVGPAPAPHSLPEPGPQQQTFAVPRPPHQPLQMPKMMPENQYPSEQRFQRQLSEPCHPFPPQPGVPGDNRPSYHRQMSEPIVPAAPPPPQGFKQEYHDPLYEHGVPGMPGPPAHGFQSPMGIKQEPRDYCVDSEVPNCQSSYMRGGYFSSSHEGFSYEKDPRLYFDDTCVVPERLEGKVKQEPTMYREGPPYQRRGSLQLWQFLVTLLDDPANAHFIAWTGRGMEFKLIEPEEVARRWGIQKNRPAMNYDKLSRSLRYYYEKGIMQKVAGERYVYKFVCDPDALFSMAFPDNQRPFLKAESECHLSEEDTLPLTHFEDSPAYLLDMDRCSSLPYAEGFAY
# Sequence of ELF4 (Q99607 whole entry): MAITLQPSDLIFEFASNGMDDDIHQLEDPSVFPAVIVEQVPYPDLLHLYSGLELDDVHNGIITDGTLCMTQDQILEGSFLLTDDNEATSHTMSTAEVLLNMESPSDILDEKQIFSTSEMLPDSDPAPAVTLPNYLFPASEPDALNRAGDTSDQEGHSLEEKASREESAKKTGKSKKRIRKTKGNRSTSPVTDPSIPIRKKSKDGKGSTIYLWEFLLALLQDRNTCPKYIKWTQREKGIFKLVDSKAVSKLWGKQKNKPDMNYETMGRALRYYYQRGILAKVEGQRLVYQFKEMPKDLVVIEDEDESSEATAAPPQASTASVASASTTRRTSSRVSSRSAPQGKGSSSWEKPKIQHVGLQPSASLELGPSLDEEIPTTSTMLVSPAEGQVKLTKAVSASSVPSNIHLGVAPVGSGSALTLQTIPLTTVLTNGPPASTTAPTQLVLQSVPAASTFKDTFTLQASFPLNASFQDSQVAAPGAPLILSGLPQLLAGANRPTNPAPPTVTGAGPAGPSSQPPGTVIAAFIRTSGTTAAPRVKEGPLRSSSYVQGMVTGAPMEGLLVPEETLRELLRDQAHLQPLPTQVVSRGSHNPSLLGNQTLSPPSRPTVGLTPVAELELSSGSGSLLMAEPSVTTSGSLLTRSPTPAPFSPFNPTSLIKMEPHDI
# Sequence of ELF1 (P32519 whole entry): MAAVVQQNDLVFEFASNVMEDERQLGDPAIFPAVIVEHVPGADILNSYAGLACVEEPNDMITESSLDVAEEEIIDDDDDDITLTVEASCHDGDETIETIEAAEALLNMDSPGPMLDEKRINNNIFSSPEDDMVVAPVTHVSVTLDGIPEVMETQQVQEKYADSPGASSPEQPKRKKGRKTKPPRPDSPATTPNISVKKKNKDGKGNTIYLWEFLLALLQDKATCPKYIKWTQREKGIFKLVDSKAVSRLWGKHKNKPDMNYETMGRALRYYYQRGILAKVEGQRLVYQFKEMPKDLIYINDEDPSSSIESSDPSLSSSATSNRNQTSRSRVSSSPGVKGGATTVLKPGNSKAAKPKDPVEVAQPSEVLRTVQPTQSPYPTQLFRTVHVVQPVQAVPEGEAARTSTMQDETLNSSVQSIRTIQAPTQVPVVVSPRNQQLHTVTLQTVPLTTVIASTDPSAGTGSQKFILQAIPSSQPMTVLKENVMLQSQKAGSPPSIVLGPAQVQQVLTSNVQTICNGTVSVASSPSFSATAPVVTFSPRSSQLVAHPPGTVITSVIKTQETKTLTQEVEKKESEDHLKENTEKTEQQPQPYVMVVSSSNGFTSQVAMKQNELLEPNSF
# Sequence of ETV1 (P50549 whole entry): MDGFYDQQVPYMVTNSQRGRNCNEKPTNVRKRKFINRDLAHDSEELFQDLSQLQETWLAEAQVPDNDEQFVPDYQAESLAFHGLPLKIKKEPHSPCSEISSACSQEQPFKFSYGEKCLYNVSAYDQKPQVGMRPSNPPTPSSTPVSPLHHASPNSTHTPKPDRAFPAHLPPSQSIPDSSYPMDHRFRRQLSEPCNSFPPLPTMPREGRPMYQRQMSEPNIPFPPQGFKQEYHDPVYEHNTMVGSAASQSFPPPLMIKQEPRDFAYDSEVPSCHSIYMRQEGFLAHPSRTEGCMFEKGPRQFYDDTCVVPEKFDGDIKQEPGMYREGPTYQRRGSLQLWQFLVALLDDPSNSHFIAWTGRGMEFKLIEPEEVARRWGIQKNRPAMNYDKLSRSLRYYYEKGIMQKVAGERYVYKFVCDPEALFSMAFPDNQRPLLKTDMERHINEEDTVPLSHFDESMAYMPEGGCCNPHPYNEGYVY
Sequence,binding signal [1],binding signal [2],binding signal [3],binding signal [4],binding signal [5],binding signal [6],binding signal [7],binding signal [8],binding signal [9],binding signal [10],binding signal [11],binding signal [12],binding signal [13],binding signal [14],binding signal [15],binding signal [16]
GGTTCA,"1.14 fold enrichment (6-mer frequency, TF over GST control)","1.04 fold enrichment (6-mer frequency, TF over GST control)","1.11 fold enrichment (6-mer frequency, TF over GST control)","1.03 fold enrichment (6-mer frequency, TF over GST control)","1.07 fold enrichment (6-mer frequency, TF over GST control)","1.02 fold enrichment (6-mer frequency, TF over GST control)","1.04 fold enrichment (6-mer frequency, TF over GST control)","1.03 fold enrichment (6-mer frequency, TF over GST control)","1.1 fold enrichment (6-mer frequency, TF over GST control)","1.03 fold enrichment (6-mer frequency, TF over GST control)","1.14 fold enrichment (6-mer frequency, TF over GST control)","1.08 fold enrichment (6-mer frequency, TF over GST control)","1.14 fold enrichment (6-mer frequency, TF over GST control)","1.14 fold enrichment (6-mer frequency, TF over GST control)","1.07 fold enrichment (6-mer frequency, TF over GST control)","1.07 fold enrichment (6-mer frequency, TF over GST control)"
GGCCCT,"1.09 fold enrichment (6-mer frequency, TF over GST control)","1.08 fold enrichment (6-mer frequency, TF over GST control)","1.11 fold enrichment (6-mer frequency, TF over GST control)","1.1 fold enrichment (6-mer frequency, TF over GST control)","1 fold enrichment (6-mer frequency, TF over GST control)",,"1.15 fold enrichment (6-mer frequency, TF over GST control)",,,"1.04 fold enrichment (6-mer frequency, TF over GST control)","1.11 fold enrichment (6-mer frequency, TF over GST control)","1.06 fold enrichment (6-mer frequency, TF over GST control)","1.06 fold enrichment (6-mer frequency, TF over GST control)","1.14 fold enrichment (6-mer frequency, TF over GST control)","1.11 fold enrichment (6-mer frequency, TF over GST control)",
